# Measured values as given in PubChem BioAssay AID504834 (National Center for Advancing Translational Sciences (NCATS), 2011).
# The campaign covered roughly 320,000 compounds. About 22,000 (6.9%) were called active. Another 27% or so got no clear call; they are omitted. Many of the other results were omitted from the sample, so actives are more common in it than they were. Unmarked numbers belong to inactive results. Calls come from the whole dose curve; as a rule, active = well fitted inhibition curve with a large enough effect; inconclusive = small, poorly fitted or top-dose-only effect, or another doubt; inactive = no such curve, though single readings can be large or run the other way.
# Experiment: Primary qHTS for delayed death inhibitors of the malarial parasite plastid, 96 hour incubation
# Conditions: P. falciparum luciferase reporter growth; series mostly up to 28.7 µM; activity change, negative = inhibition: at the top concentration
# Summary of the method: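 Cell-based qHTS: luciferase-tagged P. falciparum in erythrocytes (2% hematocrit, 0.05% parasitemia final) incubated with compounds for 96 hours, 37 C, 5% CO2; luciferase detection reagent then added and luminescence measured.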
# % is set by controls: 0 for no effect and ±100 for the full control effect; potency is the fitted concentration of half-maximal effect.
SMILES,"activity change, negative = inhibition",Potency
NC(=O)CCN1CCN(S(=O)(=O)/C=C/c2ccccc2)CC1,12.9%,–
Cc1nc(SCC(=O)NC2CCCCC2C)c(C#N)c(C)c1C (stereo unspecified),-0.344%,–
O=C(c1ccc(Br)o1)N1CCN(CCOc2ccccc2)CC1,-12.7%,–
CC(=O)c1sc(NC(=O)c2ccc(C)cc2)nc1C,102%,–
O=C(CSc1nnc(-c2cnccn2)n1Cc1ccco1)c1ccc(Cl)c(Cl)c1,12.7%,–
O=C(Nc1n[nH]c(C(F)(F)F)n1)c1cccs1,41.7%,–
Cc1ccc(C(=O)N2CCCC(c3ccccc3)=N2)cc1,-22.4%,–
Cc1ccc(-n2c(C)cc(/C=N/Nc3ccc([N+](=O)[O-])cn3)c2C)c(C)c1,–,10.4 µM (active)
O=C(NCC1(N2CCCCC2)CCCCC1)c1ccc(NS(=O)(=O)c2ccc(F)cc2)cc1,–,10.4 µM (active)
COc1cc(OC)cc(-c2nc3nc(C)c(CCC(=O)NCc4ccco4)c(C)n3n2)c1,24.9%,–
O=C(NCc1cccc(Cl)c1)C1CCC(=O)N(C2CC2)C1 (stereo unspecified),35.7%,–
CCOc1ncccc1C(=O)Nc1ccc(S(=O)(=O)Nc2nc(C)cc(C)n2)cc1,24.2%,–
C#CC(C)(C)NC(=O)CSc1nc2c(c(=O)n(C)c(=O)n2C)n1CCCC,-3.48%,–
COc1ccc(S(=O)(=O)Nc2ccccc2C(=O)N2CCCC2)cc1C,2.67%,–
Cc1cccc(N(Cc2ccccc2)C(=O)c2ccccc2F)c1,-24.8%,–
CCCCN(C(=O)C1CCC1)c1c(N)n(Cc2ccccc2)c(=O)[nH]c1=O,-5.05%,–
COC(=O)c1ccccc1NC(=O)CSc1ccccn1,–,2.94 µM (active)
CCOC(=O)N1CCN(C(=O)CN(c2ccc(C)c(C)c2)S(=O)(=O)c2ccccc2)CC1,21.9%,–
Cc1cc(=O)n2nc(N3CCCC(C(=O)NCc4cccc(Cl)c4)C3)sc2n1 (stereo unspecified),-10.9%,–
COc1ccc(C2/C(=C(/O)c3ccc4c(c3)CC(C)O4)C(=O)C(=O)N2Cc2ccncc2)cc1 (stereo unspecified),3.97%,–
CCCOc1cccc(C(=O)Nc2nnn(CCC)n2)c1,–,4.65 µM (active)
Cc1ccc(NNC(=O)c2c(F)cccc2Cl)cc1Cl,34.9%,–

SMILES,"activity change, negative = inhibition",Potency
COc1ccccc1N1CCN(C(=O)c2ccc(S(=O)(=O)N3CCCCC3)cc2)CC1,0.287%,–
O=C(CN1CCc2cc3c(cc2C1)OCCCO3)Nc1ccccc1,47.6%,–
CC(C)(C)c1ccc(Cn2nnc3c(=O)[nH]c(C4CCCN(C(=O)c5ccco5)C4)nc32)cc1 (stereo unspecified),34.8%,–
COc1ccc(N2CCN(C(=O)CNC(=O)c3ccc(C(C)(C)C)cc3)CC2)cc1,–,4.65 µM (active)
CCc1ccc(OCC(=O)N(Cc2ccccc2)C2CCS(=O)(=O)C2)cc1 (stereo unspecified),-19.5%,–
COc1ccccc1N1CCN(C(=O)c2ccc(NC3=NC4CS(=O)(=O)CC4S3)cc2)CC1 (stereo unspecified),–,10.4 µM (active)
O=C(Cn1cc(C(=O)C2CC2)c2ccccc21)Nc1ccccc1Cl,15.4%,–
O=C(COC(=O)c1ncc(Cl)c(Cl)c1Cl)NCc1cccs1,26%,–
CCOc1cc(/C=N/Nc2cc(C)nc3ccc(C)cc23)ccc1O,-21.3%,–
COc1ccc(NS(=O)(=O)c2cc(NC(=O)/C=C/c3cc(OC)c(OC)c(OC)c3)ccc2N2CCCCC2)cc1,–,2.08 µM (active)
Cc1csc(NC(=O)c2ccc(-c3ccc(Cl)cc3Cl)o2)n1,–,4.65 µM (active)
CC(Sc1nncs1)C(=O)NCc1ccc2c(c1)OCO2 (stereo unspecified),–,13.1 µM (active)
COc1ccccc1CN(C)C(=O)c1cc2ccccc2o1,-19.2%,–
O=C(O)C1CC(=O)N(Cc2cccnc2)C1 (stereo unspecified),-6.43%,–
O=C(CC(=O)N/N=C\c1ccc(F)cc1)NCCc1ccccc1,2.04%,–
COc1cccc(CNC(=O)C2CCCN(c3ncnc4c3nc3n4CCCCC3)C2)c1 (stereo unspecified),23.4%,–
Cc1cc(C(=O)N/N=C/c2ccccn2)c2ccccc2n1,-1.75%,–
CC(C)=CC(=O)Nc1nnc(-c2ccc(F)cc2)s1,31.8%,–
CC1(C)O[C@@H]2[C@H](O1)[C@@H](CO)O[C@H]2n1c(N2CCCCC2)nc2c(N)ncnc21,8.05%,–
CCOc1ccc(C(=O)NC2CCN(C(=O)Nc3ccccc3OC)CC2)cc1,-12.6%,–
CC1(C)NC(=O)N(CC(=O)N2CCN(S(=O)(=O)c3ccccc3F)CC2)C1=O,-1.59%,–
CC1CCN(C(=O)c2ccc3c(c2)NC(=O)CN3)CC1,29.3%,–

SMILES,"activity change, negative = inhibition",Potency
OC1CCCN(c2ncnc3c2nnn3Cc2c(F)cccc2Cl)C1 (stereo unspecified),45.1%,–
O=C(Cc1cccs1)Nc1cccc(-c2nc3ccccc3[nH]2)c1,-7.98%,–
Cc1cccc(NC(=O)Nc2ccc(OCc3ccccc3)cc2)n1,21.2%,–
O=C(/C=C/c1ccc(Cl)cc1)NCCCn1ccnc1,-24.8%,–
Cc1ccc(CC2C(=O)N(c3ccc(F)cc3)C(=O)C2C)cc1 (stereo unspecified),87.4%,–
C=C(C)c1cccc(C(C)(C)NC(=O)NCCN(CC)CC)c1,–,4.15 µM (active)
O=C(NCc1ccc2c(c1)OCO2)c1sccc1Br,23.1%,–
O=S(=O)(NCCc1ccc(Cl)cc1)c1cccs1,30.8%,–
O=C1N=C(N2CCCC2)S/C1=C\c1cccc(Br)c1,-20.9%,–
CC1CC(=O)N(CC(=O)Nc2cccc(Cl)c2)c2ccccc2S1(=O)=O (stereo unspecified),-29.7%,–
CCOC(=O)c1ccccc1NS(=O)(=O)c1ccc(OC)cc1,15.9%,–
O=C(NC1CCN(S(=O)(=O)c2ccc(F)cc2)CC1)c1ccccc1,12%,–
O=C1[C@@H]2C(Cc3ccc(O)cc3)NC3(C(=O)Nc4ccc(F)cc43)[C@@H]2C(=O)N1c1ccc(F)cc1 (stereo partly specified),-3.79% [at 5.75 µM],–
CC(=O)c1cccc(NC(=S)N2CCN(S(C)(=O)=O)CC2)c1,47.9%,–
Cc1ccc(NC(=O)CSc2nnc(CNC(=O)c3ccccc3F)o2)cc1,4.83%,–
COc1ccc(-n2ncc3c(SCC(=O)NNC(C)=O)ncnc32)cc1,39.1%,–
CC(=O)NC(CC(=O)Nc1nc(-c2ccccc2)c(C(C)=O)s1)c1ccccc1 (stereo unspecified),3.68%,–
COCCNC(=S)N(Cc1cccnc1)Cc1ccc(OC)c(OC)c1,-15.1%,–
O=C1C2CCCN2C(=O)N1CCCCN1CCN(c2cccc(C(F)(F)F)c2)CC1 (stereo unspecified),–,13.1 µM (active)
CN(c1ccccc1)S(=O)(=O)c1ccc(Cl)c(C(=O)NCCc2c[nH]c3ccccc23)c1,–,9.28 µM (active)
O=C1/C(=C/c2ccc(F)cc2)SC(=S)N1CCCC(=O)N1CCCCC1CCO (stereo unspecified),–,6.57 µM (active)
COCCN(C(=O)COC(=O)Cc1cccc(OC)c1)c1c(N)n(Cc2ccccc2)c(=O)[nH]c1=O,0.297%,–
